PREPL inh = human PREPL enzyme inhibition. recombinant PREPL, fluorescence polarization activity-based probe. inhibition, % at 5.96 µM. 320,000 tested, 0.68% active. AID 2751;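 further: 0% = enzyme with DMSO and 100% = wells lacking enzyme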
FID counter = displaces DNA intercalator in HCV helicase counter-screen | DNA fluorescent intercalator displacement, fluorescence | inhibition, % at 7.9 µM | 290,000 tested, 0.17% active; in the data active means inhibition above about 37%;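 further: 0% = vehicle and 100% = reference compound; higher means more ethidium bromide displaced from hairpin DNA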
TMEM16A act = mouse TMEM16A channel activation, primary screen; HEK293 TMEM16A/YFP-H148Q/I152L, iodide quench fluorescence; hits give low values; B-score at 10 µM; 340,000 tested, 0.3% active;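 active means fluorescence-ratio B-score plate-corrected deviation score at least 3 library SD below zero, with starting fluorescence score within 5 deviations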;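 further: channel opened by trigger with iodide after compound preincubation; score built on the fluorescence ratio of max minus min over baseline; more negative score means more quench and so TMEM16A activation or potentiation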
PP1 inh = counter-screen for PP5 inhibitors: inhibitors of human PP1-alpha. P62136. purified PP1alpha, OMFP fluorescence. inhibition, % at 6.7 µM. 320,000 tested, 0.9% active;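 active means inhibition above the mean inhibition of all tested compounds plus 3 SD, computed separately for each screening campaign, cut at about 15% in these data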
PP5 primary = inhibitors of human protein phosphatase 5 (PP5); P53041; purified PP5c, OMFP substrate fluorescence; inhibition, % at 6.7 µM; 320,000 tested, 0.18% active;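 active means inhibition above the campaign's mean inhibition across all tested compounds plus 3 SD, cut at about 9.5% in these data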;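 further: 0% = DMSO only and 100% = 100 µM cantharidin control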
Target sequence (P53041 whole entry, looked up): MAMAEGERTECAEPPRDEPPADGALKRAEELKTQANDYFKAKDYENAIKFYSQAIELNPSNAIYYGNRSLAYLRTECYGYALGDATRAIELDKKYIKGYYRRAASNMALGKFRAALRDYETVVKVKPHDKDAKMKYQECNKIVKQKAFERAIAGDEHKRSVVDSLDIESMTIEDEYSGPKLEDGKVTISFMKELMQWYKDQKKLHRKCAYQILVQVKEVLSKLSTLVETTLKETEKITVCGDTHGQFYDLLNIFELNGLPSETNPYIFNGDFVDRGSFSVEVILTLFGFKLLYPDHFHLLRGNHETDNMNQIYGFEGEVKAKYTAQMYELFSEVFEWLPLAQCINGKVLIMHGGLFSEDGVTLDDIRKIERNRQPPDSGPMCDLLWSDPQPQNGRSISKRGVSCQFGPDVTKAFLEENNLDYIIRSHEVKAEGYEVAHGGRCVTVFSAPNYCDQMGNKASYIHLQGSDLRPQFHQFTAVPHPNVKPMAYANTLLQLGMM
ANO1 block = inhibitors of mouse TMEM16A calcium-activated chloride channel | Q8BHY3 | 310,000 tested, 1.2% active | HEK293 TMEM16A/YFP iodide influx fluorescence, ionomycin | normalized B-score (activity score, 25-100; higher = stronger inhibition) at 10 µM;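 active means ratio plate-corrected score three or more library SD toward inhibition, starting fluorescence score within five deviations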;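 further: score derived from kinetic fluorescence span divided by baseline fluorescence per well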
PP1 confirm = human PP1 phosphatase inhibition, confirmation; inhibition, % at 6.7 µM; AID 2358; shares compounds with PP1 inh; 1,900 tested, 52% active; purified PP1alpha, OMFP substrate fluorescence;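 active means mean PP1 inhibition above a set limit taken from the earlier primary screen, cut at about 15% in these data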
PP5 inh counter = counter-screen for PP1 inhibitors: human PP5 phosphatase inhibition. purified PP5c, OMFP fluorescence. 1,900 tested, 4% active. AID 2360. inhibition, % at 6.7 µM. shares compounds with PP1 inh;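 active means mean PP5 inhibition over triplicate wells above about 9.5% taken from the earlier PP1 screen, limit read from the data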
PREPL inh cf = confirmation of human PREPL enzyme inhibitors. shares compounds with PREPL inh. AID 2803. 2,000 tested, 67% active. inhibition, % at 5.96 µM. recombinant PREPL, fluorescence polarization activity probe;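 further: 0% = protein with DMSO and 100% = wells lacking protein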
TMEM16A reconf = TMEM16A (mouse) chloride channel inhibition, re-confirmation; shares compounds with ANO1 block; HEK293 TMEM16A/YFP-H148Q, iodide quench fluorescence; ionomycin added to raise cell calcium; inhibition, % at 10 µM; 2,300 tested, 39% active;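 active means mean duplicate percent inhibition, scaled so buffer wells are 0 and the reference blocker 100, over three buffer SD above buffer mean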
HEK293 Ca mobil = alters calcium mobilization in TMEM16A HEK293 cells, counter-screen | shares compounds with ANO1 block | TMEM16A/YFP HEK293, Fluo4 calcium mobilization | calcium response (% of ionomycin), % at 10 µM | 2,300 tested, 2% active;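 active means duplicate-averaged calcium signal over 20% of the ionomycin maximum, relative to buffer baseline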;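 further: each well's signal is peak minus trough fluorescence divided by its pre-addition baseline; 0% = buffer wells and 100% = ionomycin wells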
Parental YFP cnt = acts in parental YFP-HEK293 cells lacking TMEM16A, counter-screen. AID 652233. iodide YFP quench, ionomycin. 2,300 tested, under 10 active. YFP ratio F(max-min)/F0 at 10 µM. shares compounds with ANO1 block;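 active means yellow fluorescent protein signal ratio exceeding the buffer control mean by over 5 SD of those controls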;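 further: ratio is mean of duplicate wells from kinetic YFP trace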
ClC-1 rat inh = blocks the rat ClC-1 voltage-dependent chloride channel; CHO ClC-1-YFP, iodide influx fluorescence quench; iodide control reads 0, buffer control 100; ratio percent, % at 10 µM; shares compounds with ANO1 block; 2,300 tested, under 10 active;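 active means duplicate-mean ratio percent above the mean of iodide-only control wells, which defines zero, plus 5 of their SD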;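 further: higher percent means stronger block of ClC-1 iodide influx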
* = called active by the depositor; i = inactive; . = not tested or not shown. The list is not random: actives were taken first. Their share in the collection is about 2.7%. Unless noted, no stated cut-off is given here; in the data, active means inhibition above about 43%; inactive means the rest.

SMILES	PREPL inh	FID counter	TMEM16A act	PP1 inh	PP5 primary	ANO1 block	PP1 confirm	PP5 inh counter	TMEM16A reconf	HEK293 Ca mobil	Parental YFP cnt	ClC-1 rat inh	others
COc1ccc(O)c(/C=N/Nc2nc(Nc3ccccc3)nc(-n3nc(C)cc3C)n2)c1	44*	-8	i	21*	5	i	25*	5	.	.	.	.	PREPL inh cf=39
N#Cc1c(SCC(=O)Nc2nc3ccc(Br)cc3s2)sc2c(O)cc(=O)[nH]c12	21	11	i	18*	0	i	13	0	.	.	.	.
O=C(C1=C(O)C(=O)N(c2nc3ccc(Cl)cc3s2)C1c1ccco1)c1ccco1 (stereo not drawn)	28	.	i	19*	0	.	25*	-2	.	.	.	.
Cc1onc(-c2ccccc2)c1C(=O)NC(=S)NNC(=O)c1cc(-c2ccc(F)cc2)n[nH]1	2	-24	i	29*	2	25*	22*	-1	i	i	-0.84	2
O=C(Nc1ccc(Nc2ccncc2)cc1)c1ccc(Nc2ccnc3ccc([N+](=O)[O-])cc23)cc1[N+](=O)[O-]	14	32	i	41*	6	25*	-11	1	i	i	-0.99	-4
Cc1cccc(-c2nnc(NC(=O)c3ccc(N4C(=O)CCC4=O)cc3)s2)c1	2	-7	i	19*	5	i	12	0	i	i	-0.86	-10
Cc1cc(C)c(C(=O)OCc2csc(CC(=O)Nc3ccccc3C)n2)c(C)c1	-7	-30	i	20*	4	25*	1	0	i	i	-1.1	-13
C#CCOCCOCCOCCNc1nc(N2CCN(C(=O)[C@H](CCC(=O)O)n3cc(C(N)CC(C)C)nn3)CC2)nc(N2CCN(C(=O)[C@H](Cc3cc4ccccc4[nH]3)n3cc(C(N)[C@H](C)CC)nn3)CC2)n1 (stereo partly drawn)	24	10	i	0	-1	i	.	.	.	.	.	.
Cc1onc(-c2ccccc2)c1C(=O)NNC(=S)NC(=O)c1ccc2c(c1)OCO2	26	-11	i	11	1	i	.	.	.	.	.	.
O=C(NCc1ccccc1C(F)(F)F)C1CC(O)CN1C(=O)Nc1ccccc1 (stereo not drawn)	13	-2	i	-2	-2	i	.	.	i	i	-0.85	-8
COc1ccc(S(=O)(=O)N2CCOCC2)cc1NC(=O)C1CCCCN1S(=O)(=O)c1ccccc1 (stereo not drawn)	.	.	i	.	.	.	.	.	.	.	.	.
Cc1ccccc1-c1cc(C(=O)Nc2sc(C)c(C)c2C(N)=O)c2ccccc2n1	9	-5	i	3	3	i	.	.	.	.	.	.
COC(=O)c1sc(N2C(=O)C(O)=C(C(=O)c3ccc(C)o3)C2c2cccs2)nc1C (stereo not drawn)	-3	-22	i	23*	2	i	21*	0	.	.	.	.
COc1cc(/C=C2\SC(=O)N(CCNC(=O)c3c(C)noc3C)C2=O)cc(OC)c1OC	3	.	i	.	.	.	.	.	.	.	.	.
C=CCSc1nc(-c2ccc(OC)cc2)c(C#N)c(=O)n1CC=C	.	-17	i	.	.	.	.	.	.	.	.	.
CCCN(CCC)C(=O)Cn1c(=O)c2sccc2n2c(=S)sc(-c3ccccc3)c12	13	-2	i	3	-1	i	.	.	.	.	.	.
CCOC(=O)c1sc(N2C(=O)C(O)=C(C(=O)c3ccco3)C2c2cccc(Cl)c2)nc1C (stereo not drawn)	-15	-42	i	27*	2	25*	17*	-1	i	i	-0.73	-8
CC1CCCN(S(=O)(=O)c2ccc(NC(=O)Cn3nnc(-c4ccccc4F)n3)cc2)C1 (stereo not drawn)	-20	-2	i	2	7	i	.	.	.	.	.	.
CCOC(=O)C1=C(C)N(C)C(=S)NC1c1ccc(Cl)cc1Cl (stereo not drawn)	4	-19	i	-2	2	i	.	.	.	.	.	.
COc1ccc(-c2ccnc3nc(-n4cccc4)nn23)cc1	7	-5	i	19*	0	i	19*	-5	.	.	.	.
Cc1cccc2sc(NNC(=O)c3ccc(S(=O)(=O)N4CC(C)CC(C)C4)cc3)nc12 (stereo not drawn)	12	-16	i	23*	3	25*	19*	0	26%*	i	-0.97	-9
COc1ccc(Cn2c(SCc3ccccc3C)nc3cc(OC)c(OC)cc3c2=N)cc1	62*	12	i	30*	3	i	3	-1	.	.	.	.	PREPL inh cf=59*
CC1CCN(C(=O)c2ccc3c(c2NCCO)C(=O)c2ccccc2C3=O)CC1	22	-21	i	0	6	i	.	.	.	.	.	.
Cc1cc(C)c(NC(=O)c2cccs2)c(C)c1NC(=O)c1cccs1	19	-7	i	0	3	i	.	.	.	.	.	.
O=C(Nc1nnc(-c2cccs2)o1)c1cccc(C(F)(F)F)c1	13	-3	i	20*	3	25*	18*	1	i	26%*	-0.87	-22
CCOC(=O)c1cn(Cc2ccccc2)c(C(=O)OC(C)(C)C)c1O	-5	.	i	22*	3	100*	36*	-4	32%*	i	-0.98	-9
CCc1ccc(NC(=O)C2C3CCC(O3)C2C(=O)O)cc1 (stereo not drawn)	8	4	i	74*	80*	i	18*	38*	.	.	.	.
CN1/C(=C\C(=O)CN2C(=O)NC3(CCCCCC3)C2=O)C(C)(C)c2ccccc21	-13	-16	i	4	1	i	.	.	i	i	-0.66	8
S=C(c1ccc(N2CCCC2)c(Br)c1)N1CCCCC1	15	-8	i	1	-1	i	.	.	.	.	.	.
COCCCNc1nc2nonc2nc1N1CCC(C(C)N2CCOCC2)CC1 (stereo not drawn)	10	-4	i	-2	0	i	.	.	.	.	.	.
